Assay [1] concerns the target Thyrotropin receptor (Homo sapiens) (UniProt P16473). In words: qHTS assay to identify small molecule agonists of the thyroid stimulating hormone receptor (TSHR) signaling pathway (AID 1224843; calls by dose curve; note: nearly all actives have a fitted effect of over 45% in size). The procedure, abridged:
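Using 15 concentrations per compound in triplicate, cAMP production was monitored in TSHR-HEK293 cells after 30 min compound incubation at RT; HTRF reagents followed, with fluorescence intensity recorded after 1 h.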
Background: qHTS replaces the single test concentration by a dilution series.

A short description of assay [2]: qHTS assay to identify small molecule agonists of H2AX (AID 1224845; active = well fitted activation curve with a large enough effect in the signal ratio in the repeat runs, not every such curve was filed as active; the % refers to the signal ratio). The procedure, abridged: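 Wild-type CHO-K1 cells plated overnight, then exposed 3 hr at 37C to compounds at 15 concentrations (0.76% DMSO). Lysed, then HTRF anti-pH2AX(S139)-cryptate/anti-H2AX-d2 detection after 24 hr at room temperature; emissions 665 and 620 nm.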
A short description of assay [3]: qHTS assay to identify small molecule agonists of the hypoxia (HIF-1) signaling pathway (AID 1224846; active = well fitted activation curve with a large enough effect in the signal ratio in the repeat runs, not every such curve was filed as active; the % refers to the signal ratio). In outline:
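In ME-180 cells bearing an HRE-bla construct, 17 h treatment with DMSO-dissolved compounds at 37C was followed by CCF4-AM loading to quantify reporter induction.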

Assay [4] can be described thus: qHTS assay to identify small molecule agonists of H2AX - cell viability counter screen (AID 1224847; calls by dose curve; note: top concentration of the series differs between compounds; nearly all actives have a fitted effect of over 30% in size). In outline:
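Cells plated first: CHO-K1, 1000 per well in 10% FBS medium, incubated overnight at 37C. Then 15-point compound titration added (final DMSO 0.76%) for 3 hr. Finally CellTiter-Glo added and luminescence read.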

A short description of assay [5]: qHTS assay to identify small molecule agonists of the estrogen related receptor (ERR) signaling pathway from Tox21 library (AID 1224849; calls by dose curve; note: nearly all actives have a fitted effect of over 15% in size). The conditions noted are these: ERR reporter cell line, ONE-Glo luciferase, 18 h; at 92.4 µM (top of the series) unless noted. The procedure, abridged:
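Reporter cells (ERR, NTP source) treated with Tox21 10K compounds 18 h, 37 C. Readout: ONE-Glo luminescence, 30 min RT.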

A short description of assay [6]: qHTS RealTime-Glo MT Cell Viability Assay in HepG2 cells - 8 hour (AID 1224873). Note: nearly all actives have a fitted effect of over 55% in size. In outline: (§1)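 HepG2 cells mixed with RealTime-Glo MT reagents (NanoLuc plus cell-permeant prosubstrate) were seeded at 600 cells/well, incubated 5 h at 37 C/5% CO2, then pinned with compounds in DMSO; nonlytic luminescence tracked viability during 40 h treatment.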
Assay [7] is described as follows: qHTS RealTime-Glo MT Cell Viability Assay in HEK293 cells - 40 hour (AID 1224874). Note: nearly all actives have a fitted effect of over 50% in size. To be noted: RealTime-Glo luminescence; max response: active compounds read low. The procedure, abridged:
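Measured as luminescence from the same continuously cultured HEK293 wells at successive time points (0, 8, 16, 24, 32, 40 h) after compound addition. Reagent present from seeding; dosing at 5 h; incubation 37 C.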

The nature of assay [8]: A CellTox Green Cytotoxicity Assay to monitor cytotoxicity in HepG2 cells - 16 hour (AID 1224876). Note: nearly all actives have a fitted effect of over 45% in size. The procedure, abridged:
(§2)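 Fluorescent DNA-binding dye, 600 HepG2 cells/well, 5 h preincubation then compound in DMSO; same plates read at 0–40 h, 37 C.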

A short description of assay [9]: qHTS RealTime-Glo MT Cell Viability Assay in HepG2 cells - 32 hour (AID 1224877). Note: nearly all actives have a fitted effect of over 55% in size. In outline: (§3)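 qHTS, HepG2, 600 cells/well, RealTime-Glo (NanoLuc + prosubstrate) added with cells; 5 h preincubation; DMSO compound addition; 37 C; luminescence at 0/8/16/24/32/40 h.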
A short description of assay [10]: A CellTox Green Cytotoxicity Assay to monitor cytotoxicity in HepG2 cells - 40 hour (AID 1224879). Note: nearly all actives have a fitted effect of over 40% in size. The procedure, abridged: as §2
The nature of assay [11]: qHTS assay to identify small molecule agonists of the hypoxia (HIF-1) signaling pathway - cell viability counter screen (AID 1224844; calls by dose curve; note: nearly all actives have a fitted effect of over 50% in size). The procedure, abridged:
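Same wells as the HIF-1 reporter screen; ME-180 cells carrying HRE-bla, 17 hr treatment at 37C; CellTiter-Glo luminescence read after 30 min at room temperature.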

Assay [12] is described as follows: qHTS RealTime-Glo MT Cell Viability Assay in HepG2 cells - 24 hour (AID 1224867). Note: nearly all actives have a fitted effect of over 50% in size. The procedure, abridged: as §3
The nature of assay [13]: A CellTox Green Cytotoxicity Assay to monitor cytotoxicity in HEK293 cells - 0 hour (AID 1224869). Note: nearly all actives have a fitted effect of over 50% in size. The procedure, abridged:
(§4)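 Homogeneous no-lysis format: HEK293 cell suspension mixed with CellTox Green reagent, seeded, incubated 5 h at 37 C/5% CO2, then dosed by pintool with compound in DMSO.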

Assay [14] is described as follows: A CellTox Green Cytotoxicity Assay to monitor cytotoxicity in HEK293 cells - 40 hour (AID 1224871). Note: nearly all actives have a fitted effect of over 45% in size. In outline:
as §4

The nature of assay [15]: A CellTox Green Cytotoxicity Assay to monitor cytotoxicity in HEK293 cells - 24 hour (AID 1224875). Note: nearly all actives have a fitted effect of over 45% in size. The procedure, abridged:
as §4

The nature of assay [16]: qHTS RealTime-Glo MT Cell Viability Assay in HEK293 cells - 32 hour (AID 1224868). In outline: (§5)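 Assay medium contained NanoLuc luciferase plus cell-permeant prosubstrate, added with HEK293 cells at 600 cells/well. After 5 h at 37 C/5% CO2 compounds were added; plates stayed at 37 C for 40 h with serial luminescence reads.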
Assay [17] can be described thus: qHTS RealTime-Glo MT Cell Viability Assay in HepG2 cells - 40 hour (AID 1224870). Note: nearly all actives have a fitted effect of over 50% in size. In outline: as §1
Assay [18] can be described thus: qHTS RealTime-Glo MT Cell Viability Assay in HEK293 cells - 16 hour (AID 1224872). In outline: as §5
Assay [19] can be described thus: A CellTox Green Cytotoxicity Assay to monitor cytotoxicity in HepG2 cells - 24 hour (AID 1224878). Note: nearly all actives have a fitted effect of over 45% in size. The procedure, abridged:
as §2

Assay [20] can be described thus: qHTS assay to identify small molecule antagonists of the estrogen related receptor (ERR) signaling pathway from Tox21 library (AID 1224848). Note: nearly all actives have a fitted effect of over 50% in size. Note: potency is the fitted concentration of half-maximal effect. The procedure, abridged: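 Tox21 10K compounds in DMSO tested for ERR pathway antagonism in NTP's ERR cell line; 18 h, 37 C exposure; ONE-Glo luminescence.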

Unmarked numbers belong to inactive results. Inconclusive results are not listed. The source made the active and inactive calls. Unless noted, calls come from the whole dose curve; as a rule, active = well fitted curve in the direction sought with a large enough effect in the repeat runs; inconclusive = weak or mixed curves; inactive = no such curve, though single readings can be large; an effect the other way counts as inactive or inconclusive.
% is set by controls: 0 for no effect and ±100 for the full control effect.

Thyrotropin receptor (Homo sapiens), sequence (P16473 whole entry, looked up): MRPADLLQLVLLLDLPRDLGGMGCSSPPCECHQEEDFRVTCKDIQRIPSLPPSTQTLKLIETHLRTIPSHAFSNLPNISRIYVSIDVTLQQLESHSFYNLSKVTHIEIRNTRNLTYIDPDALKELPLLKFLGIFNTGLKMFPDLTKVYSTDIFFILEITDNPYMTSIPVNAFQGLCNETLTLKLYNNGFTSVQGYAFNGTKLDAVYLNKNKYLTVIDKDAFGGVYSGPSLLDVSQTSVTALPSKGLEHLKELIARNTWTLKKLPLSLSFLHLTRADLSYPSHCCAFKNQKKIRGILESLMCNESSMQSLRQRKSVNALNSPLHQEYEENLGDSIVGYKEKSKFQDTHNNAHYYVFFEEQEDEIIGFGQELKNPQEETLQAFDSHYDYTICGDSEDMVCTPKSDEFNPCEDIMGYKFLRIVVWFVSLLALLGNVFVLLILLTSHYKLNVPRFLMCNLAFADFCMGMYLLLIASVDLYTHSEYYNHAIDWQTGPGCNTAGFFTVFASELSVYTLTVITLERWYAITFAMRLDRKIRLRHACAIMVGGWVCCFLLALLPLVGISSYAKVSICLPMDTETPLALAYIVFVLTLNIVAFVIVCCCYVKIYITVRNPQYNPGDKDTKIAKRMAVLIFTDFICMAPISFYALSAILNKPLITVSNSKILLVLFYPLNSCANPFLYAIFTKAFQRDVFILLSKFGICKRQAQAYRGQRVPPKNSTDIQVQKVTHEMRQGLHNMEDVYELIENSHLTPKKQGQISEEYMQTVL

`CC(C)CC(C)(C)C`: the Potency entry in assay [1], in [2], in [4], in assay [8], in assay [9] and in assay [10] was “inactive” each time. In addition, the call in [3] and in assay [6] was inactive. Moreover, in assay [5], the activity change, positive = activation was -31.7%. In addition, the max response in assay [7] is -17.8%.

`S=c1[nH][nH]c(=S)s1`: the Potency entry in [1], in assay [11], in [4], in [13], in assay [14] and in [15] was “inactive” in each case. The Potency entry in [8], in assay [9] and in [10] was “inactive” in each case. Also, the result in assay [3], in [12] and in assay [6] was inactive.

On to `C[C@H]1C[C@H]2[C@@H]3CCC4=CC(=O)C=C[C@]4(C)[C@@]3(F)[C@@H](O)C[C@]2(C)[C@@]1(O)C(=O)COP(=O)(O)O`, for which the Potency result in [1], in assay [2], in [4], in [16], in assay [17] and in [14] was “inactive” in each case. The Potency result in assay [18], in [15], in [8], in assay [9], in assay [19] and in assay [10] was “inactive” each time. In addition, the call in [3], in assay [12] and in assay [6] was inactive. Besides, in assay [7], the max response is -11.1%.

Regarding `CC(C)(C)c1cc(C=O)cc(C(C)(C)C)c1O`, the Potency entry in [1], in assay [2], in [16], in assay [13], in assay [17] and in [14] was “inactive” each time. Moreover, the Potency result in assay [18], in assay [15], in [8], in assay [9] and in assay [10] was “inactive” each time. Besides, the compound was classed as inactive in assay [3], in assay [12] and in [6]. In addition, in [7], the max response was -0.177%.

Take `N#C[C@@H]1CC(F)(F)CN1C(=O)CNC1CC2CCC(C1)N2c1ncccn1` (some centres not stated): the Potency entry in assay [1], in [2], in assay [4], in assay [20], in assay [16] and in [13] was “inactive” each time. Besides, the Potency result in [17], in [18], in assay [15], in [8], in assay [9] and in assay [19] was “inactive” each time. Also, in [10], the Potency result was “inactive”. Moreover, the call in [3], in [12] and in [6] was inactive. For the same compound, the activity change, positive = activation in [5] is -3.52%. Moreover, the max response in assay [7] was 1.88%.

`O=c1[nH][nH]c2ccccc12`: the Potency result in assay [1], in assay [11], in assay [4], in assay [13], in assay [17] and in assay [14] was “inactive” throughout. For the same compound, the Potency result in [18], in [15], in assay [8], in assay [9], in [19] and in assay [10] was “inactive” in each case. The result in [3], in [12] and in [6] was inactive.

On to `CC1=CC(=C(c2ccc(N)cc2)c2ccc(N)cc2)C=CC1=N`, for which the activation was 3.86% [at 8.39 µM] in assay [1] and 0.607% [at 7.01 µM] in assay [3]. Further, the activation (H2AX phosphorylation) in [2] is -3.22% [at 14 µM]. Also, the Potency in assay [20] is 2190 nM (active). Moreover, in assay [5], the activity change, positive = activation was -47.7% [at 8.39 µM]. Also, the activity change, negative = cytotoxicity in assay [12] is -2.94% [at 6.97 µM]. Also, in assay [13], the cytotoxicity was -6.03% [at 6.97 µM]. In addition, the activity change, negative = cytotoxic in [17] was -1.71% [at 6.97 µM]; in assay [9], -1.73% [at 6.97 µM]. In addition, the cytotoxicity increase in assay [14] was 5.33% [at 6.97 µM]; in [8] it was 1.38% [at 6.97 µM]; in assay [10], 5.34% [at 6.97 µM]. Moreover, the viability change, negative = cytotoxic in assay [6] is 2.31% [at 6.97 µM]. Further, the activity change in assay [15] is -0.584% [at 6.97 µM, active compounds read high].

For the compound `O=C(O)c1ccncc1`, the Potency entry in [1], in [2], in assay [4], in assay [16], in assay [13] and in assay [17] was “inactive” each time. In addition, the Potency result in assay [14], in assay [18], in [15], in assay [8], in [9] and in assay [19] was “inactive” each time. In [10], the Potency entry was “inactive”. Besides, the activity change, positive = activation in assay [5] is -23.5%. Also, the compound was called inactive in [12] and in assay [6]. Besides, in assay [7], the max response was 9.67%.

Source of the values: PubChem BioAssay (Tox21).
